# Reference: PMC11062922 (Nature Chemical Biology, 2023)
# Read-outs that look alike come from different tables or passages of the source.
# Columns and labels:
# Set-up in all cases: species or system human, MV4-11 + K-562 + COLO205 + SK-N-BE2 + OVCAR-8
# [1] = tested on: ABL1; conditions: read-out: apparent Kd, n = 1
# [2] = tested on: ABL2; conditions: read-out: apparent Kd, n = 1
# [3] = tested on: PTK6; conditions: read-out: apparent Kd, n = 1
# [4] = tested on: STK16; conditions: read-out: apparent Kd, compound concentrations: 100 nM and 1000 nM (sheet 'Samples'), n = 1
# [5] = tested on: CSNK1E; conditions: read-out: apparent Kd, n = 1
# [6] = tested on: MAPK10; conditions: read-out: apparent Kd, n = 1
# [7] = tested on: EPHA2; conditions: read-out: apparent Kd, n = 1
# [8] = tested on: HCK; conditions: read-out: apparent Kd, n = 1
# [9] = tested on: PHKG2; conditions: read-out: apparent Kd, n = 1
# [10] = tested on: PRKX; conditions: read-out: apparent Kd, n = 1
# [11] = tested on: ROCK2; conditions: read-out: apparent Kd, n = 1
# [12] = tested on: SRC; conditions: read-out: apparent Kd, n = 1
# [13] = tested on: YES1; conditions: read-out: apparent Kd, n = 1
# [14] = tested on: CSNK1A1; conditions: read-out: apparent Kd; compound concentrations: 100 nM and 1000 nM (sheet 'Samples'), CATDS: 5.7270515376472299E-2; n = 1
# [15] = tested on: MAPK8; conditions: read-out: apparent Kd; compound concentrations: 100 nM and 1000 nM (sheet 'Samples'), CATDS: 8.8818893864712808E-3; n = 1
# [16] = tested on: CDK17; conditions: read-out: apparent Kd; compound concentrations: 100 nM and 1000 nM (sheet 'Samples'), CATDS: 6.8555901877920197E-3; n = 1
# [17] = tested on: RIOK2; conditions: read-out: apparent Kd; compound concentrations: 100 nM and 1000 nM (sheet 'Samples'), CATDS: 6.5501119131463198E-3; n = 1
# [18] = tested on: TNIK; conditions: read-out: apparent Kd; compound concentrations: 100 nM and 1000 nM (sheet 'Samples'), CATDS: 6.3415403729181101E-3; n = 1
# [19] = compound concentrations:100 nM and 1000 nM (sheet 'Samples')
smiles,measurement,setting,value
Cc1ccc(Nc2ccnc(Nc3ccc4c(c3)CS(=O)(=O)C4)n2)cc1O.Cl [GW579362A],potency estimated from few doses,"[1]; compound concentrations: 100 nM and 1000 nM (sheet 'Samples'), CATDS: 2.9223994432995299E-2",1330 nM
same,potency estimated from few doses,"[2]; compound concentrations: 100 nM and 1000 nM (sheet 'Samples'), CATDS: 4.4791805431594098E-2",448 nM
same,potency estimated from few doses,"[3]; compound concentrations: 100 nM and 1000 nM (sheet 'Samples'), CATDS: 3.01604654859133E-2",1200 nM
same,potency estimated from few doses,[4]; CATDS: 2.76147737346315E-2,1620 nM
Cc1cccc(-c2nc(Nc3ccncc3)c3sccc3n2)n1 [GW869641X],potency estimated from few doses,[5]; [19],418 nM
same,potency estimated from few doses,[6]; [19],1140 nM
Cl.Cl.NCC(C(=O)Nc1cc(Br)c(-c2ccnc3[nH]ccc23)s1)c1ccccc1.NCC(C(=O)Nc1cc(Br)c(-c2ccnc3[nH]ccc23)s1)c1ccccc1 (stereo not shown) [GSK1269851A],potency estimated from few doses,[1]; [19],1040 nM
same,potency estimated from few doses,[2]; [19],433 nM
same,potency estimated from few doses,[7]; [19],505 nM
same,potency estimated from few doses,[8]; [19],554 nM
same,potency estimated from few doses,[9]; [19],2300 nM
same,potency estimated from few doses,[10]; [19],1890 nM
same,potency estimated from few doses,[3]; [19],1450 nM
same,potency estimated from few doses,[11]; [19],1330 nM
same,potency estimated from few doses,[12]; [19],523 nM
same,potency estimated from few doses,[13]; [19],378 nM
CCOC(=O)N1CCC(n2cnc(-c3ccc(F)cc3)c2-c2ccnc(N)n2)CC1 [SB-219952],potency estimated from few doses,"[1]; compound concentrations: 100 nM and 1000 nM (sheet 'Samples'), CATDS: 8.9388068544210691E-3",1180 nM
same,potency estimated from few doses,"[2]; compound concentrations: 100 nM and 1000 nM (sheet 'Samples'), CATDS: 1.2118968768927599E-2",552 nM
same,potency estimated from few doses,[14],44.2 nM
same,potency estimated from few doses,"[5]; compound concentrations: 100 nM and 1000 nM (sheet 'Samples'), CATDS: 8.1899018563860101E-2",27.3 nM
same,potency estimated from few doses,"[7]; compound concentrations: 100 nM and 1000 nM (sheet 'Samples'), CATDS: 1.0740036537242301E-2",726 nM
same,potency estimated from few doses,"[8]; compound concentrations: 100 nM and 1000 nM (sheet 'Samples'), CATDS: 1.02495423413253E-2",814 nM
same,potency estimated from few doses,"[6]; compound concentrations: 100 nM and 1000 nM (sheet 'Samples'), CATDS: 4.1731696442012502E-2",69 nM
same,potency estimated from few doses,[15],1210 nM
same,potency estimated from few doses,"[9]; compound concentrations: 100 nM and 1000 nM (sheet 'Samples'), CATDS: 9.7897546431884499E-3",916 nM
same,potency estimated from few doses,"[3]; compound concentrations: 100 nM and 1000 nM (sheet 'Samples'), CATDS: 1.0027639490301001E-2",861 nM
same,potency estimated from few doses,"[12]; compound concentrations: 100 nM and 1000 nM (sheet 'Samples'), CATDS: 1.0314047860945599E-2",802 nM
same,potency estimated from few doses,"[13]; compound concentrations: 100 nM and 1000 nM (sheet 'Samples'), CATDS: 1.05685479515238E-2",755 nM
COc1ccc(Nc2ncc(C#N)c(Nc3ccccc3C(N)=O)n2)cc1N1CCN(C)CC1.Cl [GSK1558669A],potency estimated from few doses,"[1]; compound concentrations: 100 nM and 1000 nM (sheet 'Samples'), CATDS: 1.2086196789939699E-2",112 nM
same,potency estimated from few doses,"[2]; compound concentrations: 100 nM and 1000 nM (sheet 'Samples'), CATDS: 8.4087803089845196E-3",334 nM
same,potency estimated from few doses,[16],789 nM
same,potency estimated from few doses,"[8]; compound concentrations: 100 nM and 1000 nM (sheet 'Samples'), CATDS: 7.9271656911812094E-3",417 nM
same,potency estimated from few doses,"[6]; compound concentrations: 100 nM and 1000 nM (sheet 'Samples'), CATDS: 6.8664179629566802E-3",783 nM
same,potency estimated from few doses,"[3]; compound concentrations: 100 nM and 1000 nM (sheet 'Samples'), CATDS: 1.8195014804837699E-2",44.6 nM
same,potency estimated from few doses,[17],1000 nM
same,potency estimated from few doses,[4]; CATDS: 6.09253969178725E-3,1570 nM
same,potency estimated from few doses,[18],1210 nM
same,potency estimated from few doses,"[13]; compound concentrations: 100 nM and 1000 nM (sheet 'Samples'), CATDS: 8.5191429755921595E-3",318 nM
CCn1c(-c2nonc2N)nc2c(C#CC(C)(C)O)nc(OC[C@@H](N)c3ccccc3)cc21 [GSK938890A],potency estimated from few doses,"[10]; compound concentrations: 100 nM and 1000 nM (sheet 'Samples'), CATDS: 0.16139090072401199",36.6 nM
same,potency estimated from few doses,"[11]; compound concentrations: 100 nM and 1000 nM (sheet 'Samples'), CATDS: 5.36427183140821E-2",1160 nM
